Structures are written as SMILES.

Our source for the z-score values is PubChem BioAssay.

A short description of this test: basal RPMI8226 viability, no added stimulus, profiling panel, cell-based, calcein-AM fluorescence, 48 h, PK04 Diversity Set (AID 1166).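 Also: cells grown under basal conditions without added stimulus; test concentration not given here.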 The conditions noted are these: RPMI8226 myeloma viability, higher = more signal.
Turning to `COc1ccc(C#Cc2ccc3c(c2)[C@]2(C(=O)N3)[C@H](C(=O)N3CCN(c4ncccn4)CC3)[C@H]3C(=O)O[C@H](c4ccccc4)[C@H](c4ccccc4)N3[C@@H]2c2ccc(O)cc2)cc1`, the z-score was -0.404.
The figure for `CCCC[C@H]1C[C@@H]1[C@@H]1N(P(=O)(c2ccccc2)c2ccccc2)[C@](CO)(c2ccccc2)CC12CC2` is -4.69.
Regarding `O=C(N1CCCCC1)[C@]1(CCS(=O)(=O)c2ccccc2)N=C(c2ccc(OCCCO)cc2)O[C@@H]1c1ccccc1`, the z-score is -3.65.
The figure for `OCCCc1cc[n+](Cc2cccc(OC(F)(F)F)c2)cc1` is -1.86.
On to `COc1ccc([Si](C)(C)[C@H]2[C@H](CC(=O)N3CCC[C@H]3CO)O[C@@]3(C(=O)N(Cc4cccc(N5CCC5=O)c4)c4ccccc43)[C@@H]2C)cc1`, for which the z-score is -4.11.
Take `CCCNC(=O)[C@@]1(c2ccc([N+](=O)[O-])cc2)CC(=O)N(CC23CC4CC(CC(C4)C2)C3)[C@@H]1c1ccc(CO)cc1I`: the z-score was -4.32.
With `CCCNC(=O)[C@@]1(C)c2ccccc2C(=O)N(Cc2cc(F)cc(C(F)(F)F)c2)[C@H]1c1ccc(CO)cc1`, the z-score is 1.18.
For `C=C[C@H](C)[C@H](OC(=O)Nc1ccc(OC)cc1)c1ccc(O)c2ccccc12`, the z-score is -4.25.
Consider `O=c1cccc(-c2ccccc2)o1`, for which the z-score is -0.664.
On to `CC1CC/C=C\[C@H]2OC34C=CCN(Cn5nnc6ccccc65)C(=O)[C@H]3N(CCCO)C(=O)[C@@H]4C2C(=O)O1` (some centres not stated), for which the z-score was -0.894.
`COc1ccc(C#Cc2ccc3c(c2)[C@]2(C(=O)N3)[C@H](c3ccc(OCCO)cc3)N3[C@H](c4ccccc4)[C@H](c4ccccc4)OC(=O)[C@H]3[C@@H]2C(=O)Nc2nc3ccccc3s2)cc1`: the z-score is -1.37.
With `C=C(C(=O)CC[C@H](OC(=O)c1cccnc1)c1ccccc1OCCO)C(C)C`, the z-score is -1.69.
Under `C=CC[C@@]1(C(=O)NCCN2CCOCC2)N=C(c2ccc(OCCCO)cc2)O[C@@H]1c1ccccc1CN=[N+]=[N-]` stands -1.03; under `C=CCOC(=O)[C@H]1[C@@H]2C(=O)O[C@@H](c3ccccc3)[C@@H](c3ccccc3)N2[C@@H](c2ccc(OCCOC(=O)[C@@H]3C[C@@H]4C(=O)NCC(=O)N4[C@@H]3c3ccc(O)cc3)cc2)[C@]12C(=O)Nc1ccc(I)cc12`, 0.169; under `CCOC(=O)C[C@H]1[C@H](OC(=O)c2ccc(C(=O)c3ccccc3)cc2)[C@@H](NC(=O)c2ccc3ccccc3n2)c2cc(OCCCO)ccc2N1C(=O)c1ccc2ccccc2n1`, -0.0521.
On to `C=CCC(OC(C)=O)[C@@H]1[C@@H](N(Cc2ccc(-c3cccc(C(F)(F)F)c3)o2)C(=O)Cc2ccc(OC)cc2)c2cc(OCCCO)ccc2N1C(=O)Cc1ccc(OC)cc1` (some centres not stated), for which the z-score was -1.02.
In the case of `C=CCC(OC(C)=O)[C@@H]1[C@@H](N(Cc2ccc(-c3ccccc3)cc2)C(=O)c2ccc(C)cc2)c2cc(OCCCO)ccc2N1C(=O)Cc1ccc(OC)cc1` (some centres not stated), the z-score was 0.815.
On to `C=C(COC)C(=O)CC[C@@H](OC(=O)c1ccccc1-c1ccccc1C(=O)O)c1ccc(CO)o1`, for which the z-score was -0.883.
For the compound `CN(C)CCCC[C@@H]1NC(=O)[C@@H]2C[C@H](C(=O)NCCCCCN)[C@H](c3ccc(O)cc3)N2C1=O`, the z-score was -0.115.
The figure for `CN(C)CCCN1C(=O)[C@@]2(c3ccc([N+](=O)[O-])cc3)CC(=O)N(C3CCCCC3)[C@@H]2c2ccc(CO)cc21` is 0.505; for `O=C1C2C=CC(C(O)c3cccc4ccccc34)N(n3cnnc3)C2C(=O)N1Cc1ccccc1` (configuration not stated) it is -1.81.
Regarding `COCCCNC(=O)[C@]1(Cc2ccccc2N=[N+]=[N-])N=C(c2ccc(OCCCO)cc2)O[C@@H]1c1ccccc1CN=[N+]=[N-]`, the z-score was -4.11.
The figure for `C=C(COC)C(=O)CC[C@H](OC(=O)c1cccnc1)c1ccccc1OCCO` is -3.76; for `CCOC(=O)N1C(c2ccc(OCCCO)cc2)=NC(C(=O)OC)N1C(=O)OCC` (configuration not stated) it is 0.732.
Under `C=CCOC(=O)[C@H]1[C@@H]2C(=O)O[C@@H](c3ccccc3)[C@@H](c3ccccc3)N2[C@@H](c2ccc(OCCOC(=O)[C@H]3C[C@H]4C(=O)N[C@@H](CCCC[N+](C)(C)C)C(=O)N4[C@H]3c3ccc(O)cc3)cc2)[C@]12C(=O)Nc1ccccc12` stands 0.337.
The figure for `CC(C)N1C(=O)c2ccccc2[C@](C)(C(=O)NCCCN(C)C)[C@@H]1c1ccc(CO)cc1` is -0.384; for `C=CCC(OC(C)=O)[C@@H]1[C@@H](N(Cc2ccc(-c3ccccc3)cc2)C(=O)c2ccc(C)cc2)c2cc(OCCCO)ccc2N1C(=O)c1ccc2ccccc2n1` (some centres not stated) it is 1.28.
